Measurements reported in PubChem BioAssay AID2099 (Broad Institute, 2009).
Hit rate of the full screen: of about 330,000 compounds, about 230 (0.07%) were called active. This is one part of a sample in which actives are shown more often than they occur. Unmarked numbers belong to inactive results.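 Rule for the calls: active = more than half of a compound's replicate wells show inhibition beyond 50%, single wells judged on their own value; inconclusive = some, but no more than half, of replicates pass 50% inhibition; inactive = no replicate passes 50% inhibition.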

The compounds below were run against Lysine-specific demethylase 4C (Homo sapiens) (UniProt Q9H3R0) (assay: inhibitors of GASC-1 histone demethylase, primary screen, biochemical, fluorescence, DELFIA europium (AID 2099;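 note: signal counts dimethyl H3K9 product captured on neutravidin plate; 0% = median of DMSO wells and 100% = 0.3 times that DMSO median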)). Conditions: GST-JMJD2C(1-420) H3K9me3 demethylation, at 2.35 µM, stronger effect = higher value.
Lysine-specific demethylase 4C (Homo sapiens), sequence (Q9H3R0 1-420 limits assumed): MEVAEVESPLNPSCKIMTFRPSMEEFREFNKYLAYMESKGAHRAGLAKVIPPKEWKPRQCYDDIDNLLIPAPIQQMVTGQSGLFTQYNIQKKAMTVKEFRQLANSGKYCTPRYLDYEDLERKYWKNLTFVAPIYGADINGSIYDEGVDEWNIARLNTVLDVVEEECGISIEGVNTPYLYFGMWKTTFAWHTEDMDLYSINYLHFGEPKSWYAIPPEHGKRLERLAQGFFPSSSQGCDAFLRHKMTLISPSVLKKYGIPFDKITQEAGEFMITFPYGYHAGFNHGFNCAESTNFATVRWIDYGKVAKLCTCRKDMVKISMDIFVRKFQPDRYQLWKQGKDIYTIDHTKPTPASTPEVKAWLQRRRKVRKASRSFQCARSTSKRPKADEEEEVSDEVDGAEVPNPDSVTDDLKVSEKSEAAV

Compound	inhibition
Cc1ccc2c(c1)=C/C(=C\c1c(O)[nH]c(=O)[nH]c1=O)C(=O)N=2	68.2% (active)
COc1ccc(CN2CCN(c3ccccc3F)CC2)c(OC)c1	2.07%
NCC(O)c1ccc(O)cc1 (stereo not given)	4.95%
O=C1N=c2ccccc2=C/C1=C\c1c(O)[nH]c(=S)[nH]c1=O	0.999%
O=c1[nH]c(O)c(C=Nc2cc(F)cc(F)c2)c(=O)[nH]1	8.75%
